Assay outcomes deposited in PubChem BioAssay by National Center for Advancing Translational Sciences (NCATS).
TDP1 cell noCPT: qHTS for Inhibitors of human tyrosyl-DNA phosphodiesterase 1 (TDP1): qHTS in cells in absence of CPT; DT40 Tdp1-/- hTDP1 cells, no CPT, ATP luminescence, 48 h; Potency, µM (highest dose often 46.2 µM), for inactives: top-dose activity change, negative = growth inhibition, actives largely listed as inhibitors; 15% of 420,000 active; also: potency is read from the fitted curve at half-maximal effect; nearly all actives have a fitted effect of over 55% in size
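Compound effects on proliferation are scored in DT40 Tdp1-/-;hTDP1 cells in the absence of CPT. ATP levels (CellTiter-Glo luminescence) are recorded after a ≥48 hr, 37 °C incubation.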
HT1080NT lethal: kills 2HG-producing HT-1080-NT fibrosarcoma cells; Potency, µM (top dose mostly 46.1 µM), inactives show at the highest dose activity, negative = less viability, usual class: cytotoxic; 1.6% of 360,000 active; AID 686970; HT-1080-NT fibrosarcoma viability, CellTiter-Glo ATP luminescence, 48 h;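 also: NT is the 2HG producing partner of a matched IDH1 knockdown line; potency is read from the fitted curve at half-maximal effect; 0% = DMSO-treated cells and -100% = media-only wells without cells; nearly all actives have a fitted effect of over 55% in size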
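HT-1080-NT fibrosarcoma cells (2HG-overproducing), 750 cells/well in RPMI with 5% FBS, dosed after 2 h and incubated 48 h at 37C. CellTiter-Glo luminescence normalized to DMSO and no-cell wells; concentration-response curves fitted and classed.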
IL-1B inflam inh: inflammasome signaling inhibition, IL-1 beta readout. THP-1 LPS/ATP IL-1B secretion, AlphaLISA, 16 h; stronger effect = lower value. activity change, % at 57.5 µM. 4.7% of 360,000 active; in the data active = activity change below about -50%; inconclusive = mostly about -30% to -49%
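Secreted IL-1B measured by AlphaLISA bead assay after 16 h compound exposure of THP-1 cells; compounds (final up to 57.5 uM) added 1 h before LPS (250 ng/mL) and ATP (1.25 mM) stimulation; lower signal means less secretion.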
DT40 TDP1 CPT: growth inhibition of DT40 Tdp1-/-;hTDP1 cells with camptothecin (screen for TDP1 inhibitors); Potency, µM (series often up to 46.2 µM), inactives show at the top dose activity change, negative = growth inhibition, most hits filed as inhibitors; chicken DT40 Tdp1-/-;hTDP1 cells + 20 nM CPT, ATP luminescence, 48 h; 12% of 420,000 active; also: potency is read from the fitted curve at half-maximal effect; nearly all actives have a fitted effect of over 55% in size
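Chicken DT40 Tdp1-/- cells complemented with human TDP1, 400 cells/well, exposed to compounds plus 20 nM camptothecin for at least 48 h at 37 C; viability read as ATP content by CellTiter-Glo luminescence.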
HT1080 IDH1KD tx: toxicity to HT-1080 IDH1 knockdown cells (counter line); Potency, µM (highest dose often 46.1 µM), without a hit: at the top dose activity, negative = toxicity, actives largely listed as cytotoxic; AID 686971; 2% of 360,000 active; HT-1080 IDH1 knockdown viability, ATP luminescence, 48 h;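 also: potency is read from the fitted curve at half-maximal effect; 0% = DMSO wells and -100% = cell-free medium wells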
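Knockdown cells (IDH1KD HT-1080) received compounds 2 h after plating at 750 cells/well and were kept 48 h at 37 °C in 5% FBS RPMI. A CellTiter-Glo luminescence read gave % activity for curve fitting.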
Active calls of the source: *; u = inconclusive; x = no result given; [ ] = another dose, or the depositor's remark. A selection: hits, their analogues and other compounds. The true share with any hit is near 19%. Unless noted, calls follow the shape of the dose curve; as a rule, active = well fitted curve in the direction sought with a large enough effect; inconclusive = small, poorly fitted or top-dose-only effect, or another doubt; inactive = no such curve, though single readings can be large; an effect the other way counts as inactive or inconclusive. Unless noted, % is scaled to controls: 0 for no effect and ±100 for the full control effect.

SMILES | TDP1 cell noCPT | HT1080NT lethal | IL-1B inflam inh | DT40 TDP1 CPT | HT1080 IDH1KD tx
O=C(CSc1cn(CC(=O)N2CCOCC2)c2ccccc12)Nc1ccccc1C(F)(F)F | -9% | x | x | -1% | x
CCN(CC)CCNC(=O)c1ccc2c(=O)n3nc(Nc4ccccc4)sc3nc2c1 | 4.6µM* | x | x | 5.8µM* | x
O=C(CNC(=O)c1ccccc1Br)N/N=C\c1cc([N+](=O)[O-])cc(Br)c1O | 8% | -17% | -5 | 16% | -8%
COc1cc(-c2noc(C3CC(=O)N(c4cc(C)ccc4C)C3)n2)cc(OC)c1OC (configuration not stated) | 16µM* | x | x | 18µM* | x
Cc1ccc(Nc2nnc(SCC(=O)Nc3cccc(S(=O)(=O)NC4=NCCCCC4)c3)s2)c(C)c1 | 26µM* | -10% | u | u | 0%
COc1cccc(C(=O)NCC2(c3ccccc3)CCCC2)c1OC | 9.2µM* | 0% | 18 | 18µM* | -17%
CCCCC(=O)Nc1ncc(Br)s1 | -12% | -1% | -7 | -23% | u
COc1ccc(OC)c(C(c2nnnn2Cc2ccco2)N2CCN(C)CC2)c1 (configuration not stated) | 0% | -6% | -11 | -3% | 1%
CC1(C)CC(=O)c2cc(NC(=O)c3ccc(F)cc3)c(=O)oc2C1 | 2% | 17% | -12 | 1% | 24%
O=C(C1CC1)N1CCN(c2ccc(F)cc2)CC1 | 1% | 15% | -5 | 6% | 8%
CC(NC(=O)c1cc(S(=O)(=O)N2CCCC2)cn1C)c1ccccc1 (configuration not stated) | -8% | 0% | -26 | u | -6%
CCCCNc1c(-c2ccc(SC(C)CC)cc2)nc2ccc(Cl)cn12 (configuration not stated) | 29µM* | -6% | 0 | u | -3%
CCN(CC)c1ccc(CNc2ccc3c(c2)ncn3CC)cc1 | -26% | 0% | -96* | u | 0%
CN(c1cccc(NC(=O)Nc2cccc(Cl)c2)c1)S(C)(=O)=O | 16µM* | -29% | -25 | u | -2%[9.24 µM]
CC1CCN(C(=O)CSc2nc(-c3ccc(F)cc3)cc(C(F)(F)F)n2)CC1 | u | x | x | 21µM* | x
COc1ccc([C@H]2CC(=O)C=C(c3ccc(F)cc3OCc3ccccc3)C2)cc1 | u | 0% | -15 | u | 2%
O=[N+]([O-])c1cc(S(=O)(=O)Oc2ccccc2)ccc1Cl | 0.58µM* | 15µM* | -101* | 0.58µM* | 18µM*
Cc1cc(=O)oc2c(C)c3occc3cc12 | -13% | 1% | u | 14% | -5%
Nc1nnc(SCC(=O)Nc2sc3c(c2C(=O)c2ccccc2)CCCC3)s1 | 16µM* | -2% | -3 | u | -22%
C=CCNC(=S)Nc1sc2c(c1C(=O)OCC)CC(C(C)C)OC2 (configuration not stated) | -18% | 6.3µM* | 53 | -27% | 7.9µM*
COc1ccc(-c2nnn(CC(=O)N(Cc3ccco3)C(C(=O)NCC3CCCO3)c3ccco3)n2)cc1 (configuration not stated) | u | 4% | -23 | u | -15%
CN(C)c1ccc(/C=C2\N=C(c3ccc(Cl)c([N+](=O)[O-])c3)NC2=O)cc1 | 10µM* | -1% | -3 | u | 3%
CC(C)(C)[C@H](N)C(=O)N[C@H]1CCC2C3CC=C4C[C@@H](O)CC[C@]4(C)C3CC[C@@]21C (some centres not stated) | 3.7µM* | u | -102* | 4.6µM* | u
Cc1ccc(C(=O)NNC(=O)c2ccco2)cc1 | 4% | -6% | -9 | -4% | 3%
COc1ccccc1-c1nnc2sc(COc3ccc(Cl)cc3Cl)nn12 | u | -7% | -76* | u | -2%
SMILES | TDP1 cell noCPT | HT1080NT lethal | IL-1B inflam inh | DT40 TDP1 CPT | HT1080 IDH1KD tx
COc1ccc(-c2[nH]n(-c3ccc([N+](=O)[O-])cc3)c(=O)c2C=NCc2ccccc2)cc1 | 10% | 12% | 14 | -1% | 18%
COc1ccccc1OCC(O)Cn1c(=N)n(Cc2ccccc2)c2ccccc21 (configuration not stated) | 8.2µM* | u | -73* | 21µM* | -13%
O=C(NNC(=O)c1ccccc1O)c1cc2ccccc2o1 | 23µM* | -14% | 99 | u | -11%
CCc1c(C)nc(SCC(=O)c2cccs2)c(C#N)c1C | u | -6% | -99* | u | -25%
CC(C)C[C@H](N)c1cn([C@@H](CCCCN)C(=O)N2CCNCC2)nn1 | 6.5µM* | 1.6µM* | u | 8.2µM* | 1.2µM*
O=C(COC(=O)COc1ccc(Cl)cc1)Nc1ccc2c(c1)OCCO2 | 15% | 8% | 14 | -19% | 6%
CCOc1cccc(C(=O)Nc2ccc(NC(=O)c3cc4ccccc4o3)c(OC)c2)c1 | u | u | -1 | u | -12%
Nc1c2c(nc3ccn(-c4ccccc4)c(=O)c13)CCCCC2 | u | 26% | -58* | -12% | 16%
CC12CCC(C(=O)N(CSC(=S)N/N=C\c3ccccc3)C1=O)C2(C)C (configuration not stated) | 4.6µM* | 4% | 21 | 5.8µM* | -28%
CCC12CN3CC(CC)(CN(C1)C3c1c(O)ccc3ccccc13)C2=O (configuration not stated) | -6% | -2% | 18 | -3% | -1%
COc1cccc2cc(-c3cn4cccc(C)c4n3)c(=O)oc12 | u | u | -1 | -28% | 22%
CCOc1ccc(Nc2ncnc3c2cnn3Cc2ccccc2)cc1 | -26% | u | -15 | u | u
CCCCNc1ccc2c3c(cccc13)C(=O)N(CCCC)C2=O | 21µM* | u | -22 | 26µM* | u
N#Cc1ccc(CN2CCN(C(=O)CCNS(=O)(=O)c3ccc(F)c(F)c3)CC2)cc1 | -18% | 1%[9.24 µM] | 28 | -27% | 2%
COc1ccccc1CNC(=O)N[C@@H](Cc1ccccc1)C(=O)O | -7% | 11% | -3 | 1% | 3%
CCN(CC)Cc1cc(C(C)=O)ccc1OCC(C)C | 0% | -9% | 0 | 15% | -9%
O=C(COc1ccc2c3c(c(=O)oc2c1)CCC3)Nc1ccc(CCO)cc1 | 8% | 8% | -53* | -23% | 21%
COc1ccc(NC2CCCN(C(=O)CCN3Cc4ccccc4C3=O)C2)cc1 (configuration not stated) | 10% | 1% | -2 | -18% | 3%
COc1cc2c(cc1OC)CC(=O)N(C)CC2 | 1% | 24% | 0 | 1% | 11%
